# Results filed as inconclusive are left out. A number with no mark means an inactive call. Active and inactive are the calls of the source. The call rests on the fitted dose curve; in most records, active means well fitted inhibition curve with a large enough effect; inconclusive means small, poorly fitted or top-dose-only effect; inactive means flat fitted curve, though single readings scatter.
# Legend:
# Experiment in all cases: Cytotoxic Profiling of Annotated Libraries Using Quantitative High-Throughput Screening (AID 1296008); further: nearly all actives have a fitted effect of over 60% in size
# Conditions in all cases: Five cell lines viability, CellTiter-Glo ATP luminescence, 48-72 h; max response: active compounds read low
# [1] = tested on: CRL-7250
# Procedure, shortened: (§1)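 Compounds were pin-transferred onto cells and incubated 48 or 72 hr at 37 degree Celsius, 95% humidity. CellTiter-Glo was added, plates sat 10 min at room temperature, then ATP-coupled luminescence was imaged as the viability read-out.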
# [2] = tested on: HEK293
# Procedure, shortened: as §1
# [3] = tested on: HaCat
# Procedure, shortened: as §1
# [4] = tested on: KB-3-1
# Procedure, shortened: as §1
# [5] = tested on: NIH3T3
# Procedure, shortened: as §1
# On the % scale 0 is the no-effect control and ±100 the full control effect; potency means the concentration at half of the fitted maximal effect.
smiles,measurement,setting,value
C=C1CCC2C(C)(C)C(O)CCC2(C)C1CCC(C)CCO (stereo not given),max response,[1],-1.18%
same,Potency,[2],11400 nM (active)
same,max response,[3],-1.49%
same,max response,[4],-10.1%
same,max response,[5],-0.535%
O=C(O)CC1CCC(c2ccc(-c3ccc4nc(C(=O)NCc5ccc(OC(F)(F)F)cc5)cn4c3)cc2)CC1 (stereo not given),max response,[1],4.28%
same,max response,[2],-9.35%
same,max response,[3],-3.96%
same,max response,[4],-0.0408%
same,max response,[5],-0.598%
COC(=O)N[C@H](C(=O)N1[C@@H]2CC[C@@H](C2)[C@H]1c1nc2ccc(-c3ccc4c(c3)C(F)(F)c3cc(-c5cnc([C@@H]6CCC7(CC7)N6C(=O)[C@@H](NC(=O)OC)C(C)C)[nH]5)ccc3-4)cc2[nH]1)C(C)C,max response,[1],-2.17%
same,Potency,[2],3990 nM (active)
same,max response,[3],-33.1%
same,max response,[4],-8.63%
same,max response,[5],-14.9%
CC(Oc1ccc2[nH]nc(/C=C/c3cnn(CCO)c3)c2c1)c1c(Cl)cncc1Cl (stereo not given),Potency,[1],1460 nM (active)
same,Potency,[2],2910 nM (active)
same,Potency,[3],2060 nM (active)
same,Potency,[4],291 nM (active)
same,Potency,[5],517 nM (active)
N#C[C@@H]1C[C@H](F)CN1C(=O)CNC1[C@H]2CN(C(=O)c3ccc(F)cc3)C[C@@H]12 (stereo not given in full),max response,[1],-1.2%
same,max response,[2],2.87%
same,max response,[3],-7.89%
same,max response,[4],1.86%
same,max response,[5],-2.06%
CC(C)(C)NCCCNC(=O)c1cccc(Br)c1,outcome,[1],inactive
same,max response,[2],0.813%
same,max response,[3],4.1%
same,max response,[4],6.67%
same,max response,[5],3.37%

# — PubChem BioAssay (NCATS)
